These results are taken from the supplement of paper PMC6555819.

The subject of this assay is VDR:RXRa (NR concentration 270 nM, RXRa partner concentration 90 nM). In words: PBM binding z-score (relative to random genomic background probes); higher = stronger binding; sequences stand for … in GC…GCGATTGACAGCGTAGAATGAAGG
The procedure: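 Protein-binding microarray (Agilent 4x180K custom design, double-stranded 60-nt probes: 5' GC cap, 34-nt variable region, 24-nt constant primer region; full probe sequence given). Purified or IVT nuclear receptor:RXRα heterodimers (3:1 NR:RXRα, mostly 270:90 nM) or homodimers were incubated for 1 h in PBS with 2% milk and no ligand, then detected with Alexa488 antibodies. Fluorescence from o1-orientation probes (~5 replicates averaged) was converted to z-scores against 500 random hg19 background probes. Variable regions are seed direct-repeat (DR0–DR5) sites, all their single-nucleotide variants and half-site ablations.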
ACTAGTTGGTCAGTTGAGGTCACACACAATTCGG came in with a PBM binding z-score of 4.65. Consider CAAACTAGGTCACAGCGGTCAAAGTCCGTGCGTA, for which the PBM binding z-score came to 5.9. For AGACCGAGGGCAATGAGTTGATAGCACGGGTGGC, the PBM binding z-score was 4.82.

On to CGGACTGGGGCAGAAAGGTTACCATACCATCCGG, for which the PBM binding z-score came out at 1.33. With TAGCCTAGGTCATTGGGCCAGTAGAGTACGCATC, the PBM binding z-score came out at 2.26.

GCTAGCAGGCCATTTGGGTCACTCAATGACGGGC showed a PBM binding z-score of 0.933.

Sequence TCATATAGGTATATGCTAGGTGAAAGTCCGATCT came in with a PBM binding z-score of 0.832. The result for CCTCGGAGGACAGAAGGTCCGAGCTGTCCGCTTT reads -0.656. TCTAGCAGGCCAGCGGGTCACTCAAGAGGTACGG showed a PBM binding z-score of 0.435. The result for CAATCTAGGTCAAGAGGTCAAAGTCCGCTTCCCG reads 6.23; that for CCGGCTGGGGCATAAGGTTACCATAAGCCAGCCC, -0.119; that for ATCGGAAGGTCGTGAGGTGAGTATACAGAAAGGC, 2.1. The result for CAAACTAGGTCAAGAGGTCAAAGCCCGCTTCCCG reads 5.9. For the sequence CGAACTAGGTCAGAACAGGACAGTGAAGGATGAT, the PBM binding z-score is 0.634. In the case of CGTCCAAGGTCATAGGAGGTCAGTGACGACAGAT, the PBM binding z-score was found to be 6.55. The result for TTACCAAGGTGTAAGGTCGTTGATGCACGCCTTG reads 1.08; that for TCTATTAGTTGAAGGGCAGCCGACGAGTCCGTTT, 0.97. CCTTACGGGTCACGAGGCTATAGCACGACGAGCG returned a PBM binding z-score of 3.93. In the case of GCATATAGGTAATACAAGGTGAAAGTGCGATTGT, the PBM binding z-score is 0.469.

CAAACTAGGTCACGAAGGGTCAAAGTCGAATGAC showed a PBM binding z-score of 6.99. For the sequence TCTGCTAGGTCAACGATGGTCAGCCAATCTGCTA, the PBM binding z-score stood at 1.66. The result for TATACAGGGTCAAAGGCCAGAGTACGAATGTCGA reads 4.8; that for AGAAAGAGGTTAAGATCAGGGAAACAGAATACAT, 1.25. The result for AGAATGAGATTATACGTAGATCAGGGAAGAAAGT reads -0.367; that for GTAACGAGGGCAAAGTTGATAGCATCTGTCGACG, 1.53; that for TGTATTAGTTGATTAGGGCAACCGAAACAGCGGA, 0.00753. In turn, CCAGACAGGGGAAAGGTAACTCAGTCTGGTACGC came in with a PBM binding z-score of -0.0821. The result for AGAACGAGGGCACGCTGAGTTGATATCAGAGTAG reads 2.02; that for ATATGTAGGTTAGCTGGGGTCATCCAGACTAGGC, 6.18; that for AATACAGGTTCACTAGGCCAGAGTAGGTACGAAT, 3.2. The result for TAGCCTAGGTCATTGGGTCAGTATAGTACGCATC reads 4.26. The result for TCTTGTAGATCAATAGAGGTTAACAAAGTGCGCT reads 2.2; that for CCTACTGGGCCAAAATGGTCATTGATGCCGATAA, -0.0666; that for CCGACTGGGGCAAAGGTTACCAAACTCAGTACGA, 1.91. On to CCTAGCAGGCCAATCTCGGTCACTCAAGGCTTGA, for which the PBM binding z-score was -0.37.

In the case of CGTACAAGGTCATAGGAGGTCAGTGAAGACAGAT, the PBM binding z-score amounted to 6.79. The result for CCCTACGGGTCACTCCAGGTTATAGCATCGGAGT reads 4.12; that for ACAGACAGGTGAGTGAAGGTAACACAGCTGGACG, -0.0356; that for CCTACCAGGCCAATCTGGGTCACTCAAGGCTTGA, 0.999. The result for AATACAGGGTCATCGTAGGCTAGAGTACGCACAG reads 5.2.
